Test results taken from PubChem BioAssay AID1779 (Sanford-Burnham Center for Chemical Genomics, 2009).
Among all 290,000 compounds or so, about 160 (0.055%) were called active. Cut-off read from the data, not from the text of the source: active = inhibition above about 50%; inactive = the rest. Only a selection was taken, and actives are over-represented in it overall.

These compounds were tested against Tyrosine-protein phosphatase non-receptor type 22 (Homo sapiens) (UniProt Q9Y2R2) (assay: inhibitors of LYP phosphatase, biochemical, fluorescence intensity, uHTS (AID 1779;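 note: plate controls were vehicle with enzyme for no effect and no enzyme for full effect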)). Conditions: recombinant LYP phosphatase, at 11.5 µM, hits give high values.
Sequence of Tyrosine-protein phosphatase non-receptor type 22 (Homo sapiens) (Q9Y2R2 whole entry, looked up): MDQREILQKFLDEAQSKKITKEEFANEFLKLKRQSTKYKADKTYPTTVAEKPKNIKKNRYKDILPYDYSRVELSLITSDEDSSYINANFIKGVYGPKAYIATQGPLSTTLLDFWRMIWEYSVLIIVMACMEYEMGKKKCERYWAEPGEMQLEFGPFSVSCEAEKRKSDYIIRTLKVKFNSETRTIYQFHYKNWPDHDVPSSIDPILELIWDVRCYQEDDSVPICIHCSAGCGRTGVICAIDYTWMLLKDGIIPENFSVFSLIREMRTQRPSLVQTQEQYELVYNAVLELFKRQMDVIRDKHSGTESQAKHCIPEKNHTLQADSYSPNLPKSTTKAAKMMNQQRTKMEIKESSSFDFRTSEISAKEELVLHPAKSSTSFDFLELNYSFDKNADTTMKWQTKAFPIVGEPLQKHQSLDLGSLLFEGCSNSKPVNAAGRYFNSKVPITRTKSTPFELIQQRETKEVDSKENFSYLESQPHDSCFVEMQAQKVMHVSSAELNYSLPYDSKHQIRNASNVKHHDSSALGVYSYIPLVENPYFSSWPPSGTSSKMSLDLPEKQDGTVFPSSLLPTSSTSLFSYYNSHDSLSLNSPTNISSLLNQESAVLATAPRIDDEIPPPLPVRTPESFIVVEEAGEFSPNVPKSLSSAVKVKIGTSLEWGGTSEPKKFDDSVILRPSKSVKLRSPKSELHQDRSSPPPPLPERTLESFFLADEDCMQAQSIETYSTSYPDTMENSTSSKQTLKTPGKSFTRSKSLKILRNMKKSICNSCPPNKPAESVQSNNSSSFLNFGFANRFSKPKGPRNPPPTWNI

inhibition, active:
Cn1c(SCC(=O)N2CCN(c3ccccc3)CC2)nnc1-c1cc2ccccc2o1 79.7%
O=C1C=C(NCCNc2c(F)c(F)c(CO)c(F)c2F)CCC1 72.7%
Cc1ccc2[nH]c(=O)cc(C(=O)OCC(=O)c3ccccc3)c2c1 70.6%
COc1ccc(Cn2c3nc4ccccc4nc3c3c(=O)n(Cc4ccco4)c(C)nc32)cc1 55.8%
O=C(Nc1ccc(Cl)cc1)c1ccc(OC2CSC2)cc1 67.9%
O=C(Nc1nccs1)c1ccc(S(=O)(=O)NCc2cccs2)cc1 84.4%
CCc1nc2cc([N+](=O)[O-])c([N+](=O)[O-])cc2[nH]1 54.4%
Cc1cccc(-n2cc(CN3CCN(C(=O)c4ncn[nH]4)CC3)c(-c3cccc(F)c3)n2)c1 56.5%
CSc1nsc(SCC(=O)Nc2cccc(C(C)=O)c2)n1 52.6%
Brc1ccc(C2Nc3cccc4cccc(c34)N2)o1 80.6%
O=C(O)CCCNc1cc(N2CCC3(CC2)OCCO3)c2noc3c2c1C(=O)c1ccccc1-3 75.6%
Cc1ccccc1Cn1cc(NC(=O)c2nn(C)cc2Cl)cn1 60.2%
CC(=O)N1c2c(cc(Br)cc2S(=O)(=O)N2CCOCC2)CC1C (configuration not stated) 51.5%
CCn1cc(CNC(=O)c2cc([N+](=O)[O-])c(C)c([N+](=O)[O-])c2)cn1 55.6%
Cc1ccc(C)c(CN2C(=O)COc3ccc(C(=O)c4ccccc4C(=O)O)cc32)c1 57.9%
COc1ccccc1N1CCN(C(=O)C2CCN(C(=O)c3ccccc3Cl)CC2)CC1 69.4%
COc1ccc(N2CCN(CCOc3ccc4c(C)cc(=O)oc4c3)CC2)cc1 67.7%

inhibition, inactive:
CCOC(=O)c1c(NC(=O)COc2ncnc3ccccc23)sc(C)c1C 3.4%
O=S(=O)(/C=C/c1ccccc1)NC1CCCCCCC1 -7.9%
CS(=O)(=O)N(CC(=O)N1CCN(c2cccc(Cl)c2)CC1)c1cccc(F)c1 4.5%
CCOC(=O)c1ccc(NC(=S)Nc2ccccc2)cc1 -5.5%
CS(=O)(=O)c1ccc(Cl)c(S(=O)(=O)NCc2ccccc2)c1 -8.1%
CC1Cc2ccccc2N1CC(=O)Nc1ccc(S(N)(=O)=O)cc1 (configuration not stated) -7.9%
O=C(O)c1ccc(-n2cccc2/C=C2/NC(=O)N(c3cccc(Cl)c3)C2=O)cc1 6.2%
COc1cc(OC)cc(C(=O)NCCN2C(=O)S/C(=C\c3cccs3)C2=O)c1 0.8%
CCn1c(SCC(=O)N/N=C(/C)c2ccncc2)nc2ccccc21 -6.6%
c1ccn(-c2ccc(-c3ccn[nH]3)cc2)c1 -5.9%
NC(=O)CC(NC(=O)Cc1ccc(Br)cc1)c1ccc(NC2CCC2)c([N+](=O)[O-])c1 (configuration not stated) -1.3%
CC(O)CNc1nc2c(c(=O)n(Cc3ccc(Cl)c(Cl)c3)c(=O)n2C)n1C (configuration not stated) -3.6%
O=C1C2C(C(=O)N1/N=C/c1cc([N+](=O)[O-])ccc1O)C1C=CC2C12CC2 (configuration not stated) 0.1%
Cc1nc(-c2ccc(S(=O)(=O)N3CCN(CCc4ccccc4)CC3)s2)cs1 -0.7%
NS(=O)(=O)c1cc(C(=O)OCC(=O)N2CCOCC2)ccc1Cl -4%
O=C(c1ccco1)N1CCN(C(=O)C2CC(=O)N(c3ccc(Cl)cc3)C2)CC1 (configuration not stated) -14.5%
COc1ccc(C(=O)N2CCN(C(=O)c3ccncc3)CC2)cc1 -9.1%
COCCN1C(=O)/C(=C2/C(=O)N(CC(=O)Nc3ccccc3Cl)c3ccccc32)SC1=S -3.5%
CC1=N/C(=C/c2ccco2)C(=O)O1 -3.8%
COc1ccc(OCC(=O)Nc2ccccc2OC(F)F)cc1 -1.4%
COC(=O)N/N=C(\C)c1ccccc1OC(F)F -1.7%
Cc1cc([N+](=O)[O-])ccc1N1C(=O)c2ccc(C(=O)Nc3ccccc3C(=O)O)cc2C1=O -5.4%
COc1cc(/C=C2\SC(=O)N(Cc3ccc(F)cc3)C2=O)cc([N+](=O)[O-])c1O 0.7%
O=C(Nc1ccccc1)C1=C[C@@H](C2CCCCC2)C[C@@H](OCCCCO)O1 2.1%
Cc1csc2ncc(C(=O)N3CCCc4ccccc43)c(=O)n12 -4%
COc1ccc(C2C(C(=O)N3CCCC3)c3cc(OC)c(OC)cc3C(=O)N2C)cc1OC (configuration not stated) -1.1%
N#CC(C(=O)NC1CCCCC1)=C1CCCCCC1 2.1%
COc1cccc(NS(=O)(=O)c2ccc3c(c2)C2C=CCC2C(c2ccc(C(=O)O)cc2)N3)c1 (configuration not stated) 16.1%
COc1ccc(C(=O)Nc2ccc(Cl)cc2C(=O)NCc2ccco2)cc1OC 0.7%
CCC(C)[C@H](NC(=O)[C@@H]1CSC2c3ccccc3C(=O)N21)C(=O)NCC1CCCO1 (some centres not stated) -11.5%
Cc1ccc(OCc2cc(C(=O)NC3CCOC3)no2)cc1C (configuration not stated) -2.1%
C=CCNc1nc(C(F)(F)F)nc2c1nnn2Cc1ccccc1Cl -2.4%
COc1ccc(C2CC(c3ccc(Br)cc3)=NN2C(=O)CCC(=O)O)cc1OC (configuration not stated) -7.6%
CC1(C)Nc2ccccc2C(=O)N1c1ccccc1 -11.8%
O=C(NCCCN1CCCC1=O)c1csc2ccccc12 -6.7%
O=C(NC(=S)Nc1ccccc1C(=O)O)c1ccc(-c2ccc(Br)cc2)o1 1.2%
c1ccc(-c2cc(N3CCOCC3)nc3ccccc23)cc1 2.6%
Cc1cccc(N2CCN(C(=O)c3ccc(Cl)c(NC4=NC5CS(=O)(=O)CC5S4)c3)CC2C)c1 (configuration not stated) -0.7%
CS(=O)(=O)N1CCc2cc(C(=O)NC3CC3)ccc21 -10.8%
CCOC(=O)c1ccc(N2C(=O)C3C(/C=C/c4ccccc4)OC4(C(=O)c5ccccc5C4=O)C3C2=O)cc1 (configuration not stated) 7.3%
CCOc1cc(N2CCOCC2)c(OCC)cc1NC(=O)c1c(-c2ccccc2Cl)noc1C 2.6%
O=C(O)C1CC=CCC1C(=O)Nc1ccc(F)c(F)c1 (configuration not stated) 6.1%
CS(=O)(=O)N1CCN(C(=O)c2ccncc2)CC1 -7.1%
COc1cc2c(C#N)c(N3CCCC3)nc(N)c2c(N)n1 -2.4%
Fc1ccc(-c2csc(=S)[nH]2)cc1 -2%
CCOC(=O)N1CCN(C(=O)C(CC)n2nc(C)c3sc4ccccc4c3c2=O)CC1 (configuration not stated) 4.4%
COc1cccc(CNC(=O)c2csc3c2CCCC3)c1 -8.1%
COc1cc(/C=C2\SC(=O)N(CC(=O)Nc3cccc(C)c3)C2=O)cc([N+](=O)[O-])c1O 4.5%
CCn1cc(C(=O)NCCCN(CC(C)C)CC(C)C)c(=O)c2cc(S(=O)(=O)N(C)C3CCCCC3)ccc21 -0.6%
O=C(COc1ccc(/C=N/NC(=O)c2ccncc2)cc1)Nc1cccc([N+](=O)[O-])c1 -3.3%
O=S(=O)(CCc1ccncc1)C1Cc2cccc3cccc1c23 (configuration not stated) -6.1%
C=CCOc1ccc2cccc(/C=N/NC(=O)c3cc4cc([N+](=O)[O-])ccc4s3)c2c1 -4.5%
O=C1CC(c2ccccc2)CN1C(=O)c1cccnc1 (configuration not stated) -10.4%
Cc1nnc(SCC(=O)NC(=O)Nc2ccc3c(c2)OCCO3)n1N -13%
CCOC(=O)c1cnc2c(C)c(C)ccc2c1NCCN1CCOCC1 -7.3%
CCOC(=O)CSc1nc2ccccc2c(=O)n1CC 1.2%
CCCc1cc(C(=O)NC2CCCN(Cc3ccccc3F)C2)no1 (configuration not stated) -1.5%
COc1ccc(NC(=O)CN2C(=O)/C(=C3\SC(=S)N(C4CCS(=O)(=O)C4)C3=O)c3ccccc32)cc1 (configuration not stated) -5.2%
CCC1CCCCN1CCCNC(=O)c1ccc(CS(=O)(=O)c2ccccc2C)o1 (configuration not stated) -13.2%
Cn1nc(-c2ccc(Cl)cc2)nc2c(=O)n(C)c(=O)nc1-2 -0.7%
Nc1nonc1-n1nnc(C(=O)N/N=C/c2ccoc2)c1CSc1ccc(Cl)cc1 -6.9%
CC1CCCC(NC(=O)COC(=O)CCc2ccccc2)C1C (configuration not stated) -5.4%
CCN(CC)CCN(Cc1cc2cc3c(cc2[nH]c1=O)OCCO3)C(=S)NCCCOC -16.1%
CN1CCN(C(=O)c2cc3cc(F)ccc3[nH]2)CC1 -9.9%
O=C(Nc1c(F)cccc1F)c1ccc2c(c1)CCN2S(=O)(=O)c1ccccc1 -8.4%
CCCCc1nc(S(=O)(=O)c2ccc(Cl)cc2)c(N2CCOCC2)o1 -7.7%
CCc1nc(CNC(=O)c2cc(OC)c(OC)c(OC)c2)no1 -4.2%
Cc1ccc2c(c1)N(C(=O)CCC(=O)NCc1ccccc1)CC(C)O2 (configuration not stated) -6.7%
Cc1ccc2nsnc2c1NC(=O)CCl -1.6%
CCOC(=O)C1CCN(C(=O)Nc2ccc3nc(C)c(C)nc3c2)CC1 -2.2%
CCOC(=O)C1=C(C)NC(=S)NC1c1ccc(-c2cccc(Cl)c2C)o1 (configuration not stated) 8.2%
NC(=O)Nc1ccc(C(=O)OCC(=O)Nc2cccc(S(=O)(=O)NC3=NCCCCC3)c2)cc1 -1.2%
O=C(COc1ccc(S(=O)(=O)N2CCOCC2)cc1Cl)NCC1CCCO1 (configuration not stated) -12%
CCOC(=O)N1CCN(c2cc(NCCC(=O)O)c3c4c(onc24)-c2ccccc2C3=O)CC1 3.3%
COC(=O)c1[nH]c2ccccc2c1NC(=O)c1ccccc1F -5.7%
COc1ccc(CNC(=O)Cc2ccc(NC(=O)C3=C(C)OCCS3)cc2)cc1 -1.9%
COc1ccc(Cc2nnc(NC(=O)c3ccccc3F)s2)cc1 -0.8%
CCOC(=O)c1c(-c2ccc(C)cc2)csc1NC(=O)c1cccc(N2C(=O)CCC2=O)c1 1%
Cc1cc2c(N=O)c(NO)ccc2[nH]1 -4.6%
COc1ccc(/C=N/NC(=O)COc2ccc3ccccc3c2)c(C(=O)O)c1OC -2.9%
